# Laboratory results: PubChem BioAssay (EPA / NIEHS)
# Inconclusive results are not listed. Some structures have more than one record in an assay (separate samples or runs), and their calls can disagree. Calls of active or inactive are those of the source. The calls were made as follows, unless noted: active = hit-call score of the fitted dose curve at least 0.9, where 1 is the maximum; inactive = score below 0.9.
# System: not listed separately
# Assay: IUF_NPC2-5_cell_number_120hr: Cell Number Assessment at 120 hours in the Leibniz Research Institute for Environmental Medicine (IUF) Neural Progenitor Cell Migration and Differentiation Assay (NPC2-5) (AID 2284308);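 also: count of Hoechst-stained nuclei in migration zone around plated human neural progenitor spheres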
# Conditions: not given
# How it was run: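 Cell number is taken as all Hoechst-positive nuclei detected in the area into which cells migrate out of the sphere, scored at 120 h and referenced to DMSO solvent control, which was kept at no more than 0.1%.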
row,Compound,outcome
1,CN1CCC[C@H]1c1cccnc1,inactive
2,CC1=C(/C=C/C(C)=C/C=C/C(C)=C/C(=O)O)C(C)(C)CCC1,inactive
3,CC#C[C@]1(O)CC[C@H]2[C@@H]3CCC4=CC(=O)CCC4=C3[C@@H](c3ccc(N(C)C)cc3)C[C@@]21C,inactive

# System: not listed separately
# Assay: IUF_NPC2-5_viability_120hr: Viability Assessment at 120 hours in the Leibniz Research Institute for Environmental Medicine (IUF) Neural Progenitor Cell Migration and Differentiation Assay (NPC2-5) (AID 2284312)
# Conditions: not given
# How it was run: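 Human fetal neural progenitor spheres (0.3 mm) plated on poly-D-lysine/laminin in N2 differentiation medium, exposed 120 h with half-medium refresh at day 3. Viability by alamar blue resazurin fluorescence; 7 concentrations, DMSO max 0.1%.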
row,Compound,outcome
1,CN1CCC[C@H]1c1cccnc1,inactive
2,CC1=C(/C=C/C(C)=C/C=C/C(C)=C/C(=O)O)C(C)(C)CCC1,inactive
3,CC#C[C@]1(O)CC[C@H]2[C@@H]3CCC4=CC(=O)CCC4=C3[C@@H](c3ccc(N(C)C)cc3)C[C@@]21C,inactive

# System: IYD (gene 389434)
# Assay: CCTE_GLTED_hIYD: CCTE's human Iodotyrosine Deiodinase (xIYD) Inhibition Assay, Great Lakes Toxicology and Ecology Division (GLTED) Lab (AID 2284317; active = hit-call score of the fitted dose curve at least 0.9, where 1 is the maximum;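 also: cell-free human IYD enzyme made in baculovirus insect cells; iodide freed from monoiodotyrosine measured by cerium arsenite color change at 420 nm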)
# Conditions: not given
# How it was run: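 Absorbance change at 420 nm from the iodide-catalysed cerium-arsenic reaction reports free iodide released by human IYD from monoiodotyrosine. Enzyme, substrate and chemical are incubated 3 h; loss of signal is fitted relative to DMSO baseline.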
Compound,AC50,outcome
O=C1OC2(c3ccccc31)c1cc(Br)c(O)c(Br)c1Oc1c2cc(Br)c(O)c1Br,42.2 µM (active),–
CCCCCCCCCCCCCC[N+](C)(C)C,88.3 µM (active),–
CC(C)(C)c1ccc(O)c(C(C)(C)C)c1,100 µM (active),–
CC(C)(C)c1cccc(C(C)(C)C)c1O,100 µM (active),–
CCC(=C(c1ccc(O)cc1)c1ccc(OCCN(C)C)cc1)c1ccccc1,–,inactive
CCCCCCCCCCCCc1ccccc1S(=O)(=O)O,34.4 µM (active),–

# System: not listed separately
# Assay: CCTE_Mundy_HCI_iCellGluta_NOG_NeuriteLength: CCTE's Neurite Outgrowth Assay in iCellGluta cells for Neurite Length, Mundy Lab (AID 2284318; active = hit-call score of the fitted dose curve at least 0.9, where 1 is the maximum)
# Conditions: not given
# How it was run: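 Automated high-content imaging of betaIII-tubulin (Alexa Fluor-488) and Hoechst-stained cells gave neurite length, normalized to the DMSO baseline.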
Compound,outcome,AC50
C=C(C)C(=O)OCCC(F)(F)C(F)(F)C(F)(F)C(F)(F)C(F)(F)C(F)(F)F,inactive,–
OCCC(F)(F)C(F)(F)C(F)(F)C(F)(F)C(F)(F)C(F)(F)F,inactive,–
OCCC(F)(F)C(F)(F)C(F)(F)C(F)(F)C(F)(F)C(F)(F)C(F)(F)C(F)(F)F,inactive,–
CC#C[C@]1(O)CC[C@H]2[C@@H]3CCC4=CC(=O)CCC4=C3[C@@H](c3ccc(N(C)C)cc3)C[C@@]21C,inactive,50 µM (active)

# System: not listed separately
# Assay: CCTE_Deisenroth_5AR_NBTE_donor: CCTE's 5alpha-reductase NanoBRET Target Engagement Assay […], Deisenroth Lab (AID 2284319)
# Conditions: actives raise or lower the signal
# How it was run: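 In this secondary endpoint, donor luminescence from SRD5A2-NanoLuc in transfected HEK293T flags artifacts. Test chemical (10 nM - 29.9 uM) is present five hours, tracer the last two; mock-tracer wells run plate-matched; data fitted bidirectionally against DMSO.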
Compound,outcome,AC50
O=C1OC2(c3ccccc31)c1cc(Br)c(O)c(Br)c1Oc1c2cc(Br)c(O)c1Br,inactive,–
CCN(CC)CCNc1ccc(CNC=O)c2sc3ccc(OC)cc3c(=O)c12,inactive,–
COCC(C)OCC(C)O (stereo unspecified),inactive,–
CCCCCCCCCCCCCC[N+](C)(C)C,–,42.7 µM (active)
CCCCCCCCOC(=O)CCCCCCCCC(=O)OCCCCCCCC,inactive,–
COCC(C)O (stereo unspecified),inactive,–
CCOC(=O)CC(O)(CC(=O)OCC)C(=O)OCC,inactive,–
O=[N+]([O-])c1ccc(O)cc1,inactive,–

# System: not listed separately
# Assay: CCTE_Deisenroth_5AR_NBTE_acceptor: CCTE's 5alpha-reductase NanoBRET Target Engagement Assay - Autofluorescence Screen, Deisenroth Lab (AID 2284321);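 also: compound fluorescence in the acceptor channel under 460 nm excitation flags autofluorescence artifacts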
# Conditions: actives raise or lower the signal
# How it was run: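 Chemicals diluted to a nominal 100 uM in DMSO were scanned at 460 nm excitation. Samples were read in three independent runs (n=3). Gain or loss of acceptor signal was fitted relative to DMSO.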
Compound,outcome,AC50
O=C1OC2(c3ccccc31)c1cc(Br)c(O)c(Br)c1Oc1c2cc(Br)c(O)c1Br,inactive,–
CCN(CC)CCNc1ccc(CNC=O)c2sc3ccc(OC)cc3c(=O)c12,inactive,–
COCC(C)OCC(C)O (stereo unspecified),inactive,–
CCCCCCCCCCCCCC[N+](C)(C)C,–,26.2 µM (active)
CCCCCCCCOC(=O)CCCCCCCCC(=O)OCCCCCCCC,inactive,–
COCC(C)O (stereo unspecified),inactive,–
CCOC(=O)CC(O)(CC(=O)OCC)C(=O)OCC,inactive,–
O=[N+]([O-])c1ccc(O)cc1,inactive,–

# System: SRD5A2 (gene 6716)
# Assay: CCTE_Deisenroth_5AR_NBTE_ratio: CCTE's 5alpha-reductase NanoBRET Target Engagement Assay - Ratio, Deisenroth Lab (AID 2284322)
# Conditions: actives raise or lower the signal
# How it was run: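 HEK293T transiently expressing SRD5A2-NanoLuc; cells exposed to chemical (8-point, 10 nM - 29.9 uM) for 5 h total, testosterone tracer added for final 2 h. NanoBRET acceptor/donor ratio (650/460 nm), bidirectional fit vs DMSO.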
Compound,AC50,outcome
O=C1OC2(c3ccccc31)c1cc(Br)c(O)c(Br)c1Oc1c2cc(Br)c(O)c1Br,7.55 µM (active),–
CCN(CC)CCNc1ccc(CNC=O)c2sc3ccc(OC)cc3c(=O)c12,–,inactive
COCC(C)OCC(C)O (stereo unspecified),–,inactive
CCCCCCCCCCCCCC[N+](C)(C)C,75.1 µM (active),–
CCCCCCCCOC(=O)CCCCCCCCC(=O)OCCCCCCCC,–,inactive
COCC(C)O (stereo unspecified),–,inactive
CCOC(=O)CC(O)(CC(=O)OCC)C(=O)OCC,–,inactive
O=[N+]([O-])c1ccc(O)cc1,71.2 µM (active),–

# System: not listed separately
# Assay: TAMU_PeakParms_SingleDonor1434_Asystole: Texas A&M University (TAMU) 1.5-hr Human Induced Pluripotent Stem Cell (iPSC)-derived Cardiomyocytes Calcium (Ca+2) Flux Assay for Cardiotoxicity: Asystole (quiescence of beating) (AID 2284328; active = hit-call score of the fitted dose curve at least 0.9, where 1 is the maximum)
# Conditions: not given
# How it was run: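 Donor 1434 iPSC-cardiomyocytes exposed 90 min at 37C, 5% CO2, to 0.2, 1, 10 and 100 uM in 0.5% DMSO. Ca2+ dye fluorescence gave average peak frequency; POD is EC95, a 95% beat-rate drop versus controls.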
row,Compound,outcome
1,c1ccc2c(c1)ccc1ccccc12,inactive
2,c1ccc2cc3c(ccc4ccccc43)cc2c1,inactive
3,c1ccc2c(c1)Cc1ccccc1-2,inactive
4,CC#C[C@]1(O)CC[C@H]2[C@@H]3CCC4=CC(=O)CCC4=C3[C@@H](c3ccc(N(C)C)cc3)C[C@@]21C,inactive

# System: Brachyury (BRA) Protein Expression, Deisenroth Lab, TBXT (gene 6862)
# Assay: CCTE_Deisenroth_DEVTOX-GLR_legacy_Bra: (Legacy) CCTE's DevTox GLR-Endo Assay Evaluation of Brachyury (BRA) Protein Expression, Deisenroth Lab (AID 2284329)
# Conditions: not given
# How it was run: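 RUES2-GLR human pluripotent cells are differentiated for 48 h and receive two chemical exposures 24 h apart, at 10 concentrations from 1 nM to 200 uM. Cells are fixed, nuclei stained and imaged. Bra+ cells are those with mean Bra intensity over 5x BMAD above the pluripotent control median, expressed as a percentage of cell count, after subtracting the 0.2% DMSO control median.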
Compound,outcome,AC50
C[C@@H]1C[C@H]2[C@@H]3CCC4=CC(=O)C=C[C@]4(C)[C@@]3(F)[C@@H](O)C[C@]2(C)[C@@]1(O)C(=O)COP(=O)(O)O,inactive,–
CC(O)CO (stereo unspecified),inactive,–
CC1=C(/C=C/C(C)=C/C=C/C(C)=C/C(=O)O)C(C)(C)CCC1,–,11.7 µM (active)

# System: not listed separately
# Assay: CCTE_Deisenroth_DEVTOX-GLR_legacy_CellCount: (Legacy) Viability Assessment in CCTE's DevTox GLR-Endo Assay, Deisenroth Lab (AID 2284331)
# Conditions: actives raise or lower the signal
# Protocol: CCTE_Deisenroth_DEVTOX-GLR_legacy assay is a cell-based, multiplex-readout assay that uses RUES2-GLR, a human pluripotent cell line, with measurements taken at 48 hours after chemical dosing in a 384-well microplateCCTE_Deisenroth_DEVTOX-GLR_legacy_CellCount is one of 4 assay components calculated from the CCTE_Deisenroth_DEVTOX-GLR_legacy assay that measures an increase in cell count. It is designed to make measurements of nuclei count, a form of cell viability, as detected with optical fluorescence microscopy by Perkin Elmer Harmony nuclei detection algorithm. The assay endpoints were analyzed with bidirectional fitting relative to 0.2% DMSO control in the DEVTOX-GLR assay.Data from the assay component CCTE_Deisenroth_DEVTOX-GLR_legacy_CellCount was analyzed into 1 assay endpoint. This assay endpoint, CCTE_Deisenroth_DEVTOX-GLR_legacy_CellCount, was analyzed with bidirectional fitting relative to DMSO as the negative control and baseline activity. Using nuclei counting, gain or loss-of-signal activity can be used to understand changes in cell viability. Furthermore, this assay endpoint can be referred to as a primary readout, because this assay has produced multiple assay endpoints where this one serves as a measure of cytotoxicity. To generalize the intended target to other relatable targets, this assay endpoint is annotated to the cell cycle intended target family, where the subfamily is cytotoxicity.
# All assay protocols are aligned to the DevTox GLR-Endo assay workflow. Cells are seeded into 384-well microplates for 24 hours prior to initiating differentiation in defined media for a total duration of 48 hours. A total of two chemical exposures are administered in 24-hour intervals during the 48-hour differentiation period. At the assay termination point, cells are fixed and stained with a fluorescent dye demarcating the nucleus. […] Cell identification and mean biomarker fluorescence intensities are calculated with image analysis software to determine the total cell counts for viability assessment and the biomarker expression frequency for each lineage-dependent assay. […]
Compound,outcome,AC50
C[C@@H]1C[C@H]2[C@@H]3CCC4=CC(=O)C=C[C@]4(C)[C@@]3(F)[C@@H](O)C[C@]2(C)[C@@]1(O)C(=O)COP(=O)(O)O,inactive,–
CC(O)CO (stereo unspecified),inactive,–
CC1=C(/C=C/C(C)=C/C=C/C(C)=C/C(=O)O)C(C)(C)CCC1,–,4.44 µM (active)
